Experimental data reported in paper PMC8384837, “Expanding the binding specificity for RNA recognition by a PUF domain”.

Columns and labels:
Assay in all cases: yeast three-hybrid, YBZ-1, SC-Leu-His + 0.5 mM 3-AT, 4 days
Details in all cases: tags: N-Gal4 AD-HA kept; label: inside an RPR1-promoter hybrid RNA with tandem MS2 sites; ssRNA
PUM1 PUF domain R6-YWL = biological target: T1, PUM1 PUF domain R6-YWL (Homo sapiens, UniProt Q14671 828-1176, N1043Y;Y1044W;Q1047L)
T1 sequence: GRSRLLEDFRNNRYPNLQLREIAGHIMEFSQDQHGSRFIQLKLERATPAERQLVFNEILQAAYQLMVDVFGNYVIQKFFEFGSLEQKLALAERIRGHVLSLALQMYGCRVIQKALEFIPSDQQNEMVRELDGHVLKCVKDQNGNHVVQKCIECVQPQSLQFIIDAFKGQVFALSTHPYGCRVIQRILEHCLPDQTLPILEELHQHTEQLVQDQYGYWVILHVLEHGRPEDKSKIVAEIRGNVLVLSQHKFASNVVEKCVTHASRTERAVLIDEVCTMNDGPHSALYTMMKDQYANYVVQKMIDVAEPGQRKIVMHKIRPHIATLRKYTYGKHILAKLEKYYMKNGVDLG
Procedure, shortened: (§1)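 Sequencing with Illumina followed PCR amplification of the repeat regions from transformants grown four days on SC-Leu (input) or SC-Leu-His + 0.5 mM 3-AT (selection). The transformants were strain YBZ-1 with a LexA–MS2 coat fusion and a HIS3 reporter, carrying Pumilio-1 PUF domain libraries and matching RNA elements. The interaction score is the log change in variant frequency from input to selection, computed in log2 with a pseudocount of 1 for absent variants.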

PUM1 PUF domain R2-LWQ = PUM1 PUF domain R2-LWQ (Homo sapiens, UniProt Q14671 828-1176, N899L;Y900W)
Procedure, shortened: as §1

PUM1 PUF domain R2-DRQ = PUM1 PUF domain R2-DRQ (Homo sapiens, UniProt Q14671 828-1176, N899D;Y900R)
Procedure, shortened: as §1

PUM1 PUF domain R5-GRV = PUM1 PUF domain R5-GRV (Homo sapiens, UniProt Q14671 828-1176, C1007G;Q1011V)
Procedure, shortened: as §1

PUM1 PUF domain R4-DWG = PUM1 PUF domain R4-DWG (Homo sapiens, UniProt Q14671 828-1176, N971D;H972W;Q975G)
Procedure, shortened: as §1

PUM1 PUF domain R5-HLE = PUM1 PUF domain R5-HLE (Homo sapiens, UniProt Q14671 828-1176, C1007H;R1008L;Q1011E)
Procedure, shortened: as §1

PUM1 PUF domain R3-EHG = PUM1 PUF domain R3-EHG (Homo sapiens, UniProt Q14671 828-1176, C935E;R936H;Q939G)
Procedure, shortened: as §1

PUM1 PUF domain R3-RTV = PUM1 PUF domain R3-RTV (Homo sapiens, UniProt Q14671 828-1176, C935R;R936T;Q939V)
Procedure, shortened: as §1

PUM1 PUF domain R3-LWC = PUM1 PUF domain R3-LWC (Homo sapiens, UniProt Q14671 828-1176, C935L;R936W;Q939C)
Procedure, shortened: as §1

PUM1 PUF domain R1-RYQ = PUM1 PUF domain R1-RYQ (Homo sapiens, UniProt Q14671 828-1176, S863R;R864Y)
Procedure, shortened: as §1

PUM1 PUF domain R4-HWP = PUM1 PUF domain R4-HWP (Homo sapiens, UniProt Q14671 828-1176, N971H;H972W;Q975P)
Procedure, shortened: as §1

PUM1 PUF domain R4-GPT = PUM1 PUF domain R4-GPT (Homo sapiens, UniProt Q14671 828-1176, N971G;H972P;Q975T)
Procedure, shortened: as §1

PUM1 PUF domain R3-YYS = PUM1 PUF domain R3-YYS (Homo sapiens, UniProt Q14671 828-1176, C935Y;R936Y;Q939S)
Procedure, shortened: as §1

PUM1 PUF domain R3-GPE = PUM1 PUF domain R3-GPE (Homo sapiens, UniProt Q14671 828-1176, C935G;R936P;Q939E)
Procedure, shortened: as §1

## GGCUAGAACUAGUGGAUCCCCCGGCGCCCGGCGGCUCGAGCCCGGGUAAGUGAAAAUAGUCUGCAUGCCGCCGGGCGCCAUGCCUGCAGGUCGACUCUAGAAAACAUG
PUM1 PUF domain R6-YWL
  binding signal: 7.77 log2 enrichment (interaction score)

## GGCUAGAACUAGUGGAUCCCCCGGCGCCCGGCGGCUCGAGCCCGGGUAAGUGUAAAAAGUCUGCAUGCCGCCGGGCGCCAUGCCUGCAGGUCGACUCUAGAAAACAUG
PUM1 PUF domain R2-LWQ
  binding signal: 8.53 log2 enrichment (interaction score)
PUM1 PUF domain R2-DRQ
  binding signal: 2.96 log2 enrichment (interaction score)

## GGCUAGAACUAGUGGAUCCCCCGGCGCCCGGCGGCUCGAGCCCGGGUAAGUGUGAAUAGUCUGCAUGCCGCCGGGCGCCAUGCCUGCAGGUCGACUCUAGAAAACAUG
PUM1 PUF domain R5-GRV
  binding signal: 2.53 log2 enrichment (interaction score)

## GGCUAGAACUAGUGGAUCCCCCGGCGCCCGGCGGCUCGAGCCCGGGUAAGUGUACAUAGUCUGCAUGCCGCCGGGCGCCAUGCCUGCAGGUCGACUCUAGAAAACAUG
PUM1 PUF domain R4-DWG
  binding signal: 2.61 log2 enrichment (interaction score)

## GGCUAGAACUAGUGGAUCCCCCGGCGCCCGGCGGCUCGAGCCCGGGUAAGUGUCAAUAGUCUGCAUGCCGCCGGGCGCCAUGCCUGCAGGUCGACUCUAGAAAACAUG
PUM1 PUF domain R5-HLE
  binding signal: 0.68 log2 enrichment (interaction score)

## GGCUAGAACUAGUGGAUCCCCCGGCGCCCGGCGGCUCGAGCCCGGGUAAGUGUAAUUAGUCUGCAUGCCGCCGGGCGCCAUGCCUGCAGGUCGACUCUAGAAAACAUG
PUM1 PUF domain R3-EHG
  binding signal: 5.05 log2 enrichment (interaction score)
PUM1 PUF domain R3-RTV
  binding signal: 2.72 log2 enrichment (interaction score)
PUM1 PUF domain R3-LWC
  binding signal: 2.16 log2 enrichment (interaction score)

## GGCUAGAACUAGUGGAUCCCCCGGCGCCCGGCGGCUCGAGCCCGGGUAAGUGUAAAUAGUCUGCAUGCCGCCGGGCGCCAUGCCUGCAGGUCGACUCUAGAAAACAUG
PUM1 PUF domain R2-LWQ
  binding signal: 1.66 log2 enrichment (interaction score)
PUM1 PUF domain R3-EHG
  binding signal: 2.53 log2 enrichment (interaction score)
PUM1 PUF domain R1-RYQ
  binding signal: 2.21 log2 enrichment (interaction score)
PUM1 PUF domain R4-DWG
  binding signal: 5.39 log2 enrichment (interaction score)
PUM1 PUF domain R4-HWP
  binding signal: 5.47 log2 enrichment (interaction score)
PUM1 PUF domain R5-GRV
  binding signal: 2.75 log2 enrichment (interaction score)
PUM1 PUF domain R4-GPT
  binding signal: 2.42 log2 enrichment (interaction score)
PUM1 PUF domain R5-HLE
  binding signal: 1.15 log2 enrichment (interaction score)

## GGCUAGAACUAGUGGAUCCCCCGGCGCCCGGCGGCUCGAGCCCGGGUAAGUGUAAGUAGUCUGCAUGCCGCCGGGCGCCAUGCCUGCAGGUCGACUCUAGAAAACAUG
PUM1 PUF domain R3-EHG
  binding signal: 4.29 log2 enrichment (interaction score)
PUM1 PUF domain R3-YYS
  binding signal: 6.91 log2 enrichment (interaction score)
PUM1 PUF domain R3-LWC
  binding signal: 3.65 log2 enrichment (interaction score)
PUM1 PUF domain R3-GPE
  binding signal: 5.98 log2 enrichment (interaction score)
